Source: PubChem
A selection: hits, their analogues and other compounds. The true share with any hit is near 2.7%.
Nrf2 ARE act: qHTS of Nrf2 Activators; AREc32 ARE-luciferase reporter (MCF7-derived line), luminescence, 24 h; Potency, µM (titrated, usually from 46.1 µM), for inactives: top-dose activation, most hits filed as activators; hit rate 0.31% among 410,000; AID 624171, 2012; note: potency is the fitted concentration of half-maximal effect; % of control where 0% means no effect; nearly all actives have a fitted effect of over 65% in size
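Quantitative high-throughput format: AREc32 reporter cells, 1000 per well, received compound by pin transfer and were incubated 24 hr at 37 deg C, 5% CO2, before Steady-Glo luminescence detection.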
LDHA inh: qHTS assay for inhibitors of human lactate dehydrogenase. activity change, % (values are at about 110 or 230 µM). L-lactate dehydrogenase A chain (Homo sapiens), P00338. hit rate 0.15% among 480,000. purified LDHA, NADH/diaphorase-resazurin fluorescence; stronger effect = lower value. AID 1347041, 2019; in the data active = activity change below about -30%; inconclusive = mostly about -25% to -30%;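 note: plate controls were DMSO wells for no effect and wells without enzyme for full effect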
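Remaining NADH was detected by diaphorase (0.133 mg/mL) converting 37 µM resazurin to fluorescent resorufin, read at 0 and 20 minutes. The preceding 5-minute room-temperature reaction used 2 nM LDHA, 0.2 mM sodium pyruvate and 0.06 mM NADH at pH 7.4.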
ERG Ets-DNA blk: qHTS for Small Molecule Inhibitors of the ERG Ets/DNA interaction; fluorescence polarization, His-ERG Ets domain / labelled DNA; Potency, µM (doses to about 76.9 µM), for inactives: at the highest dose FP activity, negative = inhibition, most hits filed as inhibitors; hit rate 0.028% among 370,000; active = well fitted inhibition curve with a large enough effect in the polarisation, with a control signal flat; inconclusive = small, poorly fitted or top-dose-only effect, or effect the other way, or a change in a side signal; inactive = no such curve, though single readings can be large or run the other way; the % refers to the polarisation;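 note: polarization taken with two DNA probes labelled with fluorescein and Texas red; potency is the fitted concentration of half-maximal effect; % of control where 0% means no effect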
Target sequence (P11308 whole entry, looked up, the tested form may be a part): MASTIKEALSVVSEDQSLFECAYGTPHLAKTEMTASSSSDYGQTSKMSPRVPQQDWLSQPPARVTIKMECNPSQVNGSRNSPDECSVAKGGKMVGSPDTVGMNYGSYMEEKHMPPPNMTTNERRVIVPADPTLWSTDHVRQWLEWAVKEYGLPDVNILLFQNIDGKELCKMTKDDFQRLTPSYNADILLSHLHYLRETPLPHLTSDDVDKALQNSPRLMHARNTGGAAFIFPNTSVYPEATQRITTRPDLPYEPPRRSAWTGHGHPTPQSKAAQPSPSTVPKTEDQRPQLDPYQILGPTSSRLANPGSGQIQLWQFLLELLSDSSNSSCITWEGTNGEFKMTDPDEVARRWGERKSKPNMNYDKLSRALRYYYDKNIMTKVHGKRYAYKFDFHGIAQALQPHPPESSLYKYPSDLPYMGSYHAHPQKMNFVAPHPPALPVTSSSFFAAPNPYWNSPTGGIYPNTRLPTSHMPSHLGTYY
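His-tagged ERG Ets domain (1 uM in the protein solution; 300mM KCl, 50mM Tris-HCl, 1mM EDTA, 1mM DTT, pH 7.5) received compound, then a probe mix of 5 nM fluorescein-DNA and 100nM Texas-615-DNA. Fluorescence polarization was read for both dyes.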
A549 tox: Nrf2 qHTS screen for inhibitors: counterscreen for cytotoxicity; A549 ARE-Fluc cells, CellTiter-Fluor viability, 18-24 h; Potency, µM (series often up to 46 µM), inactives show top-dose activity change, negative = cytotoxicity, most hits filed as inhibitors; hit rate 0.16% among 390,000; AID 504648, 2011; note: potency is the fitted concentration of half-maximal effect; % is set by controls: 0 for no effect and ±100 for the full control effect
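A549 ARE-Fluc cells in 5% FBS OPTI-MEM, 5000 cells/well, rested 2 h then exposed to compounds in concentration-response for 18-24 h at 37 °C. Viability by CellTiter-Fluor fluorescence (Ex 405/Em 525) after 30 min; luciferase luminescence (BugLite, 15 min, RT) read afterwards.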
ALOX12 inh: Primary qHTS assay for inhibitors of human arachidonate 12S-lipoxygenase (ALOX12): Round 2. purified 12hLO, xylenol orange hydroperoxide absorbance. hit rate 1.1% among 580,000. Potency, µM (series often up to 108 µM), without a hit: at the highest dose activity change, negative = inhibition, most hits filed as inhibitors. Polyunsaturated fatty acid lipoxygenase ALOX12 (Homo sapiens), P18054; note: potency is the fitted concentration of half-maximal effect; % is set by controls: 0 for no effect and ±100 for the full control effect
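Purified human 12hLO at 150 nM in 25 mM Hepes, 0.01% Triton X-100, pH 7.0, preincubated 15 min at room temperature with compound. Reaction started with 40 uM arachidonic acid, 30 min at room temperature. Hydroperoxide measured by Fe-xylenol orange, 573/405 nm absorbance ratio.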
Nrf2 inh: Nrf2 qHTS screen for inhibitors; A549 ARE-Fluc reporter, luciferase luminescence, 18-24 h; Potency, µM (titrated, usually from 46 µM), inactives show top-dose activity change, negative = inhibition, usual class: inhibitors; hit rate 2.1% among 360,000; AID 504444, 2011; note: potency is the fitted concentration of half-maximal effect; % is set by controls: 0 for no effect and ±100 for the full control effect; nearly all actives have a fitted effect of over 60% in size
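Quantitative HTS in A549 cells stably bearing an antioxidant response element-firefly luciferase construct. Inhibition of Nrf2-driven transcription was scored by luminescence after 18-24 h of compound exposure at 37 °C.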
Starred values were filed as active, the others as inactive; ? = inconclusive; · = no result shown; [ ] = another dose, or the depositor's remark. Unless noted, calls come from the whole dose curve; as a rule, active = well fitted curve in the direction sought with a large enough effect; inconclusive = small, poorly fitted or top-dose-only effect, or another doubt; inactive = no such curve, though single readings can be large; an effect the other way counts as inactive or inconclusive.

SMILES	Nrf2 ARE act	LDHA inh	ERG Ets-DNA blk	A549 tox	ALOX12 inh	Nrf2 inh
Oc1ccc(/C=N/N=C/c2ccc(O)c(O)c2)cc1O	8%	17	5%	-12%	1.1µM*	?
COc1cccc(CC(=O)N2CCC3(CC2)NC(=O)N(c2cccc(Cl)c2)N3)c1	·	·	·	·	1.4µM*	·
CC1CCN(C(CNC(=O)Cn2c(=O)c3c(ncn3C)n(C)c2=O)c2cccs2)CC1 (stereo not given)	·	-1	·	·	40%	·
OCCN(Cc1ccccc1)Cc1ncccc1O	4%	-6	-5%	-7%	-13%	3%
CCCNC(=O)c1ccccc1NC(=O)Cn1cnc2c1c(=O)n(C)c(=O)n2C	·	8	·	·	?	·
Cc1ccccc1C[n+]1cccc2ccccc21	-1%	-8	10%	-4%	1%	?
Cc1ccccc1NC(=O)c1sc2c(c1C)C(c1cccs1)CC(=O)N2 (stereo not given)	·	2	·	·	25µM*	·
Cc1c(-c2ccc(Cl)cc2)[n+](=O)c(-c2ccc(Cl)cc2)c(C)n1[O-]	·	6	·	·	-41%	·
O=c1cc(CN2CCN(c3ccccc3)CC2)nc2scc(-c3ccccc3)n12	3%	2	1%	-6%	-1%	15µM*
CCc1cccc(OCC(=O)N(C)CC(=O)Nc2cccc(F)c2)c1	0%	-1	0%	0%	-1%	9%
COC(=O)c1cccn2cc(CN3CCN(S(=O)(=O)c4cccc(C(F)(F)F)c4)CC3)nc12	·	-7	·	·	31%	·
COCCn1c(C)cc(C(=O)COC(=O)c2c(C)nn(Cc3ccccc3)c2Cl)c1C	·	9	·	·	6%	·
CC1(C)CC(C(CC(=O)O)Cc2ccccc2)CCO1 (stereo not given)	·	2	·	·	4%	·
COc1ccccc1-n1c(SCC(=O)NCC2CCCO2)nc2c([nH]c3ccccc32)c1=O (stereo not given)	3%	-1	10%	-12%	35µM*	14%
CCCOc1ccc(C(=O)NNC(=S)NC(=O)c2cccs2)cc1	14%	-8	4%	-19%	?	7.3µM*
COc1ccc(/C=N/Nc2ccc(C(=O)O)cc2)c(OC)c1OC	0%	-13	-2%	0%	0%	?
CCOc1ccccc1Nc1nnc(SCc2nnc(-c3cc(OC)c(OC)c(OC)c3)o2)s1	6%	-1	-6%	?	-10%	16µM*
CCN(CC)S(=O)(=O)c1ccc(/C=C/C(=O)Nc2ccc(N3CCOCC3)cc2)cc1	3%	-1	-4%	-14%	-8%	16µM*
CC(C)(C)C(=O)OCC1CCC[N+]2(C)CCCCC12 (stereo not given)	·	-9	·	·	28µM*	·
CCn1c(=NC(=O)CS(=O)(=O)c2ccc(F)cc2)sc2cccc(OC)c21	0%	-11	8%	-1%	-6%	21µM*
O=C(c1cc(-c2ccco2)nc2ccccc12)N1CCCC1	·	3	·	·	?	·
CCN(CC)C(=O)c1cccnc1-c1nc2ccccc2s1	·	-1	·	·	?	·
O=C1CSC(c2cccc(Br)c2)N1c1cccc(C(F)(F)F)c1 (stereo not given)	·	2	·	·	?	·
N=c1c2c(-c3ccccc3)c(-c3ccccc3)n(Cc3ccco3)c2ncn1Cc1ccccc1	0%	-5	0%	5%	33%	12%
O=C(CN1CC(=O)Oc2ccccc21)OCC(=O)c1ccccc1	?	5	·	?	-24%	6%
SMILES	Nrf2 ARE act	LDHA inh	ERG Ets-DNA blk	A549 tox	ALOX12 inh	Nrf2 inh
S=c1[nH]nc(-c2ccc(Cl)cc2)n1/N=C/c1ccco1	10%	-9	-1%	0%	?	-15%
Cc1ccc(NC(=O)COc2ccc3c(C)cc(=O)oc3c2)c(C)c1	·	-8	·	·	?	·
Cn1c(=O)c2[nH]c(CCCCCCCc3nc4ccccc4[nH]3)nc2n(C)c1=O	11%	-8	-4%	?	?	16µM*
Cc1ccc(C(=O)/C=C/c2ccc(-c3cc(Cl)ccc3Cl)o2)cc1	·	14	·	·	5µM*	·
CCOc1ccccc1N(C(=O)c1snc(C(N)=O)c1N)C(C(=O)NCCC(C)C)c1ccco1 (stereo not given)	1%	-4	4%	?	-17%	26µM*
Cn1nc(C2CCN(C(=O)c3ccccc3Cl)CC2)[nH]c1=O	·	·	·	·	10%[176 µM]	·
O=C1C=C(NCCc2cc(Br)c(O)c(Br)c2)C(=O)c2ncccc21	?	37	-21%	23µM*	35µM*	?
CO/N=C(\C(=O)O)c1cn2ccsc2n1	·	-4	·	·	2.2µM*	·
CCOc1ccccc1C(=O)NC1CC2CCCC(C1)N2Cc1nnnn1Cc1ccco1 (stereo not given)	-1%	-6	-8%	-12%	1%	-18%
Cc1c(Cl)cccc1-c1ccc(C(=O)Nc2ccc3oc(-c4cccnc4)nc3c2)o1	3%	3	-2%	0%	?	?
CN1N=C2c3ccccc3CCCC2C1c1ccc(F)cc1 (stereo not given)	13%	4	27%	1%	40µM*	?
COCc1cn(C[C@H]2C[C@@H](NCc3cccnc3)[C@H](O)[C@@H]2O)nn1	·	·	·	·	22µM*	·
COc1ccc(CCC(=O)NC2CC(=O)N(c3cccc(F)c3)C2)cc1 (stereo not given)	5%	-1	-21%	14%	-2%	·
CC1(C)CC(=O)C(=Cc2cn(-c3ccccc3)nc2-c2ccccc2)C(=O)C1	0%	-9	1%	0%	4%	0%
